A selection: hits, their analogues and other compounds. The true share with any hit is near 3.2%.
CHT block: inhibitors of human choline transporter CHT; AID 488975; Q9GZV3; B-score at 10 µM; 310,000 compounds, 0.86% hits; CHT-expressing cells, membrane potential dye, choline response; stronger effect = lower value;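 active means B-score over 3 SD under the library average, and starting fluorescence ratio not unusually high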;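 further: choline stimulus applied at its EC90 after an EC20 pre-addition; B-score computed on integrated fluorescence ratio after choline addition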
Target sequence (Q9GZV3 whole entry, looked up): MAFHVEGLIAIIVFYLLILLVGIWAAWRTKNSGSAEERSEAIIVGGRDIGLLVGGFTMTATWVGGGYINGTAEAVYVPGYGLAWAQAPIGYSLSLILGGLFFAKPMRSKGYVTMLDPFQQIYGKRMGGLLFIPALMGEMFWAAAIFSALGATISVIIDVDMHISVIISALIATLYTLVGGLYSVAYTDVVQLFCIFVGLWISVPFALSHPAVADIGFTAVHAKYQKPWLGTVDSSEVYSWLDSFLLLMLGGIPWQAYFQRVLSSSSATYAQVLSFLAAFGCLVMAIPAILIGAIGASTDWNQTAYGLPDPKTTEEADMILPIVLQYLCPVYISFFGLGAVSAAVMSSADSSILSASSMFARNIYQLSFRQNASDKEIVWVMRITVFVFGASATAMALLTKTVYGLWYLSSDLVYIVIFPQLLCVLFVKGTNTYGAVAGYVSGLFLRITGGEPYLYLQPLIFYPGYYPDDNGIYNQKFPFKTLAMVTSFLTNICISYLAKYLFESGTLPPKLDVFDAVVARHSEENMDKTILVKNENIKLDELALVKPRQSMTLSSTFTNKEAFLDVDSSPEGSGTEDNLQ
ANO1 activ: activators or potentiators of mouse TMEM16A chloride channel. Q8BHY3. HEK293 TMEM16A/YFP-H148Q/I152L, iodide quench fluorescence; stronger effect = lower value. B-score at 10 µM. 340,000 compounds, 0.3% hits. AID 623877;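 active means fluorescence-ratio B-score plate-corrected deviation score at least 3 library SD below zero, with starting fluorescence score within 5 deviations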;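 further: channel opened by trigger with iodide after compound preincubation; score built on the fluorescence ratio of max minus min over baseline; more negative score means more quench and so TMEM16A activation or potentiation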
Rce1 inhib: inhibitors of yeast Ras-converting enzyme; AID 2563; yeast membranes, quenched prenylated peptide cleavage fluorescence; calls only; Q03530; 290,000 compounds, 0.27% hits;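 active means fall in fluorescence gain of 50% or more versus controls, with final raw signal at or below 3038400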;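 further: plate controls were neutral control wells for no effect and wells lacking membranes for full effect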
Kir21 block: Kir2.1 (mouse) channel inhibition. P35561. HEK293-Kir2.1, FluxOR thallium flux fluorescence; stronger effect = lower value. B-score at 10 µM. 310,000 compounds, 0.85% hits;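 active means fluorescence ratio B-score at or below minus 3 SD of library scores, with starting-brightness B-score within 2 SD, cut at about -4.2 in these data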;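 further: channel flux triggered by added potassium and thallium sulfate stimulus; B-score of peak minus minimum fluorescence over baseline after thallium stimulus; more negative B-score means stronger Kir2.1 block with less thallium influx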
CHT PAM: allosterically activates the human high affinity choline transporter; 310,000 compounds, 0.49% hits; AID 488977; CHT-expressing cells, membrane potential dye, choline EC20; stronger effect = higher value; LV-AA mutant CHT in HEK293 cells; Q9GZV3; B-score at 10 µM;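 active means initial fluorescence not abnormally high and integrated response B-score, plate-corrected, over 3 SD above library mean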
TMEM16A inh: blocks the mouse calcium-activated chloride channel TMEM16A. HEK293 TMEM16A/YFP iodide influx fluorescence, ionomycin. normalized B-score (activity score, 25-100; higher = stronger inhibition) at 10 µM. 310,000 compounds, 1.2% hits. AID 588511;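 active means ratio plate-corrected score three or more library SD toward inhibition, starting fluorescence score within five deviations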;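 further: score derived from kinetic fluorescence span divided by baseline fluorescence per well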
CHT inh conf: human CHT inhibition, confirmatory screen; shares compounds with CHT block; CHT-expressing cells, choline membrane potential dye; LV-to-AA substituted CHT, HEK293 cells; CHT activity remaining % of control (stronger effect = lower value), % at 10 µM; 2,400 compounds, 70% hits; AID 493221;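 active means choline transporter activity left, mean of duplicates at 10 µM, below buffer-only control mean minus 3 SD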;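 further: depolarization triggered by choline at its EC90 following an EC20 pre-addition; 0% = hemicholinium-3 full block and 100% = buffer-only control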
HEK293 MPD ctr: CHT inhibitor counter-screen hit in parental HEK293 cells. 2,400 compounds, 4% hits. membrane potential dye, choline response; active = decrease or increase beyond buffer ±3SD. membrane potential ratio readout (active if shifted either direction beyond buffer ±3SD; no single direction) at 10 µM. shares compounds with CHT block;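 further: parental cells lack the transporter so any hit is non-specific; ratio is peak minus trough fluorescence over baseline after EC90 choline challenge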
The depositor's hits bear a star; i = inactive; x = not tested or not shown.

SMILES | CHT block | ANO1 activ | Rce1 inhib | Kir21 block | CHT PAM | TMEM16A inh | CHT inh conf | HEK293 MPD ctr
CC1CN(S(=O)(=O)c2ccc(C(=O)OCc3ccc(C#N)cc3)cc2)CC(C)O1 (stereo not drawn) | x | i | x | x | x | x | x | x
Cc1cc(S(=O)(=O)Nc2cccnc2)c(C)s1 | i | i | i | -1.9 | i | i | x | x
O=c1c(Cc2ccc(Cl)cc2)c(O)ccn1Cc1cccc(Cl)c1 | i | i | i | -0.19 | i | i | x | x
c1ccc(-c2c[n+]3c(n2-c2ccccc2)CCC3)cc1 | i | i | i | -0.27 | i | i | x | x
CCn1cc(C(=O)NCCCN2CC(C)CC(C)C2)c(=O)c2cc(S(=O)(=O)N(C)C3CCCCC3)ccc21 (stereo not drawn) | -5* | i | i | -1.3 | i | i | 45%* | 2.9*
CCOC(=O)N1CCN(C(=O)C2CCCN(c3ncnc4c3nc3n4CCCCC3)C2)CC1 (stereo not drawn) | -9.3* | i | i | 1.1 | i | i | 11%* | i
Cc1ccc(-c2sc(-c3ccccc3)nc2CC(=O)Nc2ccccc2F)cc1 | i | i | i | -0.05 | i | i | x | x
O=C(OC(C(=O)NCc1ccc(F)cc1)c1ccccc1)c1ccco1 (stereo not drawn) | i | i | i | 0.09 | i | i | x | x
CN1CCN(c2ccc(NC(=O)c3ccc(Cl)cc3Cl)cc2)CC1 | -6.4* | i | i | -2.3 | i | i | 41%* | i
CCOC(=O)c1ccc(NC(=O)NCc2cccnc2)cc1 | i | i | i | -0.38 | i | i | x | x
COc1cccc(N2CCN(C(=O)C3CCCN(c4ncnc5c4nc4n5CCCCC4)C3)CC2)c1 (stereo not drawn) | -5.7* | i | i | 0.68 | i | i | 38%* | i
COCCNC(=O)c1cccc(OC2CCN(Cc3ccccc3C)CC2)c1 | i | i | i | -0.13 | i | i | x | x
Cc1ccccc1N/N=C/c1c(C)nc2ccccn12 | -13* | i | i | 1.5 | i | i | i | i
C=CCn1c(SCC(=O)NC(=O)NC2CCCC2)nnc1C1CCCCC1 | -5* | i | i | 0.4 | i | i | 68%* | i
CSc1ccc(C(=O)C2CCCN(C(=O)c3ccsc3)C2)cc1 (stereo not drawn) | -5.2* | i | i | 1.2 | i | i | 69%* | i
COc1ccc(OCC(=O)N/N=C/C=C/c2ccccc2)cc1 | -7.9* | i | i | 1.6 | i | i | 69%* | i
C[C@@H](NC(=O)[C@@H]1Cc2ccccc2CN1C(=O)OC(C)(C)C)C(=O)NC1CCCC1 | i | i | i | -0.01 | i | i | x | x
CC(C)Cn1c(=O)c2c(nc3n2CCCN3CCc2ccccc2)n(C)c1=O | -5.4* | i | i | 0.34 | i | 25* | 62%* | i
C[C@H](O)[C@@H](C(=O)N1CCN(C(=O)OC(C)(C)C)CC1)n1cc(CCCCNC(=O)OC(C)(C)C)nn1 | i | i | i | -0.82 | i | i | x | x
CC(C)Sc1nc2c(c(=O)[nH]1)C(c1cccs1)C1=C(CC(C)(C)CC1=O)N2 (stereo not drawn) | -5.8* | i | i | 1.5 | i | i | i | i
COc1ccc(-c2ccc(-c3noc(-c4ccccc4OC)n3)c(OC)n2)cc1 | -5* | i | i | -3.1 | i | i | i | i
CCOC(=O)c1c(N)n(-c2ccc(N)cc2)c2nc3ccccc3nc12 | i | i | i | 0.02 | i | i | x | x
CCOC(=O)c1ccc(NC(=O)c2ccc(C)c(S(=O)(=O)N3CCOCC3)c2)cc1 | -5.5* | i | i | 0.06 | i | i | 68%* | i
CCOC(=O)c1cccc(NC(=O)CCS(=O)(=O)c2cccc3nsnc23)c1 | -8.3* | i | i | 0.6 | i | i | 36%* | i

Source: PubChem
